Compound activity deposited in PubChem BioAssay by National Center for Advancing Translational Sciences (NCATS).
FLuc counter – qHTS profiling assay for firefly luciferase inhibitor/activator using purifed enzyme and Km concentrations of substrates (counterscreen for miR-21 project) | purified FLuc, Km substrates, luminescence inhibition | Luciferin 4-monooxygenase (Photinus pyralis), P08659 | Potency, µM (highest dose often 57.5 µM), for the others: at the highest dose activity change, negative = inhibition, actives largely listed as inhibitors | 6.9% of 360,000 active;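 also: plate controls were vehicle for no effect and reference inhibitor for full effect; nearly all actives have a fitted effect of over 55% in size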
Target sequence (P08659 whole entry, looked up): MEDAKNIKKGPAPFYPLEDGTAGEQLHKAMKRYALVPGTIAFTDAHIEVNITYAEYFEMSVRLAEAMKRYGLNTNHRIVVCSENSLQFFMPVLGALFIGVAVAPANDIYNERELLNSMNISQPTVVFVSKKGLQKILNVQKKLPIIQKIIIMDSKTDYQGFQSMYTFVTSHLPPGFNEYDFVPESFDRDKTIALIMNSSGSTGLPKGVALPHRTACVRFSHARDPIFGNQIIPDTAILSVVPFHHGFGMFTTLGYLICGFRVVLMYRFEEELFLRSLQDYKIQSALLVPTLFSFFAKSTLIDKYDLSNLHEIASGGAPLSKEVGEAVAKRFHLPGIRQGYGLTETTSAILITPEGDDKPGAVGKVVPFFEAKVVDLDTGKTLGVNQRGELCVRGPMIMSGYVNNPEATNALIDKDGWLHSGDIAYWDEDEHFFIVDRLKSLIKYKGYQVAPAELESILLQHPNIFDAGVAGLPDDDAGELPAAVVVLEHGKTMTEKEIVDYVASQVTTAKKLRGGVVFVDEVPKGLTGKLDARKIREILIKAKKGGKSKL
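Biochemical qHTS of compounds, final roughly 60 µM downward over six points, against 10 nM purified firefly luciferase using Km concentrations of substrates (10 uM D-luciferin, 10 uM ATP) in Tris acetate pH 7.5 buffer; luminescence output.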
Luc counter – Counterscreen for Luciferase (Kinase-Glo TM) Inhibition; Kinase-Glo luciferase, ATP luminescence, 8 min; 0.28% of 200,000 active; Luciferin 4-monooxygenase (Photuris pensylvanica), Q27757; AID 1379, 2008; Potency, µM (doses to about 38.3 µM), for inactives: at the highest dose activity change, negative = inhibition, hits mostly inhibitors; also: % is scaled to controls: 0 for no effect and ±100 for the full control effect; nearly all actives have a fitted effect of over 60% in size
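Kinase-Glo luciferase light output from ATP and luciferin was measured with 10 uM ATP, within the enzyme's linear range. Buffer: 50 mM imidazole pH 7.2, 50 mM KCl, 7 mM MgCl2, 0.01% Tween 20, 0.05% BSA; luminescence read after 8 min at ambient temperature.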
NPC1 promoter act – qHTS Assay for NPC1 Promoter Activators; Huh7 NPC1 promoter luciferase reporter, 24 h; Potency, µM (top dose mostly 9.22 µM), for the others: top-dose activation, usual class: activators; 2.4% of 320,000 active; also: % of control where 0% means no effect; nearly all actives have a fitted effect of over 60% in size
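Cells: Huh7 expressing luciferase under the NPC1 promoter, 1500/well. Seeded 2 h, compound added, incubated 24 h at 37 °C. Luciferase reagent, 10 min ambient, then luminescence.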
SMN2 splice up – qHTS Assay for Enhancers of SMN2 Splice Variant Expression | 2.8% of 210,000 active | Potency, µM (highest dose often 46.1 µM), for the others: at the top dose activity change, positive = activation, actives largely listed as activators | HEK293 SMN2-luciferase splicing reporter, luminescence, 30-36 h | AID 1458, 2008; also: % of control where 0% means no effect; nearly all actives have a fitted effect of over 55% in size
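HEK293 cells carry an SMN2 minigene-luciferase reporter in which exon 7 inclusion puts luciferase in frame. Cells were seeded at 2000 cells/well, attached for 10-12 hours, then exposed to compounds for 30-36 hours at 37C before ONE-Glo luminescence.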
Rab9 prom act – qHTS Assay for Rab9 Promoter Activators. 2.8% of 320,000 active. AID 485297, 2010. Potency, µM (highest dose often 9.22 µM), for the others: top-dose activation, negative = inhibition, usual class: activators. Huh7 Rab9 promoter-luciferase reporter, luminescence, 24 h; also: % of control where 0% means no effect; nearly all actives have a fitted effect of over 60% in size
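Luminescence from Amplite-detected luciferase (10 minutes, ambient) reports Rab9 promoter activation. Before that, stable Rab9-luciferase Huh7 cells (1500/well, reduced-serum OP-MEM I plus 10% FBS) were exposed to compound for 24 hours at 37C.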
ELG1 genotoxic – qHTS screen for small molecules that induce genotoxicity in human embryonic kidney (HEK293T) cells expressing luciferase-tagged ELG1 | HEK293T ELG1-luciferase reporter, luminescence, 16 h | Potency, µM (titrated, usually from 46 µM), for the others: at the highest dose activity change, positive = activation, usual class: activators | 1.3% of 330,000 active; also: % of control where 0% means no effect; nearly all actives have a fitted effect of over 60% in size
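HEK293T cells expressing luciferase-tagged ELG1 were exposed to compound or DMSO vehicle for 16 hr at 37 °C and 5% CO2. Luciferase activity was then measured with ONE-Glo after 30 min at room temperature.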
Starred values were filed as active, the others as inactive. In the library only some 7.5% were active in any assay of this set; here they are far more common. Calls follow the shape of the dose curve; as a rule, active = well fitted curve in the direction sought with a large enough effect; inconclusive = small, poorly fitted or top-dose-only effect, or another doubt; inactive = no such curve, though single readings can be large; an effect the other way counts as inactive or inconclusive. Potency is read from the fitted curve at half-maximal effect.

`Cc1noc(C)c1CSCC(=O)Nc1cc(Cl)ccc1N1CCCCC1` gave FLuc counter 2%, NPC1 promoter act -2%, Rab9 prom act -1% and ELG1 genotoxic -6%.
Screening O=C1/C(=C/c2cccs2)Sc2ccccc21 returned FLuc counter 1.1µM*, Luc counter inconclusive, NPC1 promoter act 14%, SMN2 splice up inconclusive, Rab9 prom act inconclusive and ELG1 genotoxic inconclusive.
Screening CCN(CC)S(=O)(=O)c1ccc(NC(=O)c2ccccn2)cc1 returned FLuc counter 15µM*, Luc counter -16%, NPC1 promoter act inconclusive, SMN2 splice up 7%, Rab9 prom act inconclusive and ELG1 genotoxic 15µM*.
For COc1ccc(CN2CCN(CCC(C)C)C(CCO)C2)cc1Cn1cncn1 (stereo unspecified) the results were FLuc counter 3%, Luc counter 0%, NPC1 promoter act 0%, Rab9 prom act 0% and ELG1 genotoxic -1%.
For Cc1ccccc1C(=O)NC1CCN(CC(=O)NCc2ccccc2)CC1 the results were FLuc counter 2%, NPC1 promoter act 0%, Rab9 prom act -4% and ELG1 genotoxic -5%.
Screening O=C(COc1ccc2c(c1)OCO2)Nc1ccc2c(c1)oc1ccccc12 returned FLuc counter -2%, Luc counter 4%, NPC1 promoter act 9%, Rab9 prom act 12% and ELG1 genotoxic 5%.
N#CCCN1CCN(C(=S)c2ccc(-c3ccc(Cl)cc3)o2)CC1 was read as FLuc counter 21µM*, Luc counter -2%, NPC1 promoter act 16%, SMN2 splice up -16%, Rab9 prom act 25% and ELG1 genotoxic inconclusive.
Screening COc1ccc(C(=O)Nc2nnc(-c3ccccc3)s2)cc1 returned FLuc counter -12%, NPC1 promoter act 0.79µM*, Rab9 prom act 1.3µM* and ELG1 genotoxic 18µM*.
Screening NC(=O)c1ccccc1NC(=O)CC12CC3CC(CC(Br)(C3)C1)C2 returned FLuc counter 0%, NPC1 promoter act 2%, Rab9 prom act -1% and ELG1 genotoxic -8%.
CCC(C)c1ccc(NC(=O)C2CCCN(c3ncccn3)C2)cc1 (stereo unspecified) was read as FLuc counter 15µM*, Luc counter 0%, NPC1 promoter act 4%, SMN2 splice up 8%, Rab9 prom act 1% and ELG1 genotoxic -1%.
For CCCOc1ccc(C(=O)Nc2cccnc2)cc1 the results were FLuc counter 11µM*, NPC1 promoter act 2.8µM*, Rab9 prom act inconclusive and ELG1 genotoxic 10µM*.
For CCOC(=O)N1CCN(C(=O)c2cc(COc3ccc(Cl)cc3OC)on2)CC1 the results were FLuc counter -6%, NPC1 promoter act 12%, Rab9 prom act 1% and ELG1 genotoxic -4%.
For O=C(/C=C/c1cccc(Cl)c1)NCc1cccs1 the results were FLuc counter inconclusive, Luc counter -1%, NPC1 promoter act 10%, SMN2 splice up -2%, Rab9 prom act 8% and ELG1 genotoxic 2%.
Screening COc1cccc(-c2csc(NC(C)=O)n2)c1 returned FLuc counter 15µM*, Luc counter 0%, NPC1 promoter act 4µM*, SMN2 splice up 28µM*, Rab9 prom act 4µM* and ELG1 genotoxic 10µM*.
Screening N#Cc1nc(-c2cccc3ccccc23)oc1NCC1CCCO1 (stereo unspecified) returned FLuc counter 12µM*, NPC1 promoter act 7%, Rab9 prom act 25% and ELG1 genotoxic inconclusive.
O=C(COC(=O)/C=C/c1ccco1)Nc1cc(S(=O)(=O)N2CCOCC2)ccc1Cl was read as ELG1 genotoxic 0%.
